High-throughput results (PubChem BioAssay)
T cruzi growth-1: blocks T. cruzi growth in NIH3T3 culture. AID 624255. inhibition, % at 8.34 µM. T. cruzi beta-gal in NIH3T3, GalScreen luminescence, 90 h. hit rate 5.9% among 77,000;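 active = mean inhibition above about 93%, with at least 55% of replicates each passing it, limit read from the data, passing the limit was not always enough; inconclusive = only one of those two conditions holds; inactive = neither condition holds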
Pf Dd2 inh: P. falciparum Dd2 growth inhibition | AID 1159554 | SYBR Green, 72 h; stronger effect = lower value | hit rate 2.3% among 94,000 | activity change, % at 10 µM; in the data active = activity change below about -80%; inconclusive = no clear call, values can overlap the other calls
C diff HTS: C. difficile growth inhibition | AID 1259249 | growth activity, negative = inhibition, % at 16 µg/mL (by protocol) | hit rate 0.25% among 86,000 | Clostridium difficile clinical isolate growth, OD600, 24 h; stronger effect = lower value;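 active = mean growth activity at or below -80% and every replicate also at or below -80%; inconclusive = mean at or below -80% but some replicate above -80%; inactive = mean growth activity above -80%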;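 note: 0% = DMSO wells and -100% = levofloxacin 16 µg/mL wells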
T cruzi growth-2: inhibitors of T. cruzi proliferation; shares compounds with T cruzi growth-1; T. cruzi beta-gal in NIH3T3, GalScreen luminescence, 90 h; inhibition, % at 8.35 µM; hit rate 72% among 5,600; AID 651739;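 active = mean replicate inhibition above about 95% and at least 55% of replicates individually reaching it, limit read from the data; inconclusive = only one of the two criteria is met; inactive = neither criterion is met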
T cruzi growth-3: Trypanosoma cruzi proliferation inhibition; shares compounds with T cruzi growth-1; T. cruzi beta-gal in NIH3T3, GalScreen luminescence, 90 h; inhibition, % at 2.09 µM; hit rate 21% among 5,600; AID 651740;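 active = mean inhibition above about 95%, with at least 55% of replicates also reaching it, limit read from the data; inconclusive = meets just one of the two conditions; inactive = meets neither condition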;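 note: plate controls were neutral control median for no effect and positive control median for full effect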
3T3 cytotox: kills mouse NIH/3T3 fibroblasts; shares compounds with T cruzi growth-1; NIH/3T3 viability, CellTiter-Glo ATP luminescence, 90 h; cytotoxicity (signal decrease), % at 8.35 µM; hit rate 14% among 5,600; AID 651742;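 active = mean signal decrease across replicates above about 35% based on untreated-well scatter, with enough replicates individually passing, limit read from the data; inconclusive = no rule stated though some were filed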;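 note: 0% = median of neutral control wells and 100% = median of positive control wells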
3T3 cytotox 2: cytotoxicity in mouse NIH/3T3 fibroblasts | inhibition, % at 24.9 µM | AID 651744 | hit rate 56% among 5,600 | NIH/3T3 viability, CellTiter-Glo ATP luminescence, 90 h | shares compounds with T cruzi growth-1;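 active = mean loss of cell viability signal at or above a set limit, and enough replicates individually reaching it; inconclusive = meets only the mean limit or only the replicate share; inactive = meets neither condition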;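 note: 0% = median of neutral control wells and 100% = median of positive control wells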
Numbers without * were called inactive; ? = inconclusive; . = not tested or not shown. Rows were chosen to be rich in hits. Some 6.7% of all compounds tested hit in one or more screens of this group.

SMILES	T cruzi growth-1	Pf Dd2 inh	C diff HTS	T cruzi growth-2	T cruzi growth-3	3T3 cytotox	3T3 cytotox 2
COc1ccc(-c2cn(CC[C@H]3CC[C@@H](NS(=O)(=O)c4ccccc4C)[C@@H](CO)O3)nn2)cc1	106.8*	-3.5	-0.2	103.3*	79.5	-1.3	-1.4
CCC(=O)N[C@H]1CC[C@H](CC(=O)NCC2CCCCC2)O[C@H]1CO	40.6	1.1	.	.	.	.	.
O=C(c1cnccn1)N1CC[C@@H]2[C@H]1c1cc(-c3ccccc3F)ccc1N[C@@H]2CO	100.0*	-21.7	-6.9	106.9*	28.2	20.3	44.1*
Cc1noc(C)c1NC(=O)Nc1ccc2c(c1)C(=O)N([C@@H](C)CO)C[C@H](C)[C@H](CN(C)Cc1ccncc1)OCCCC[C@@H](C)O2	33.9	6.1	-2.7	.	.	.	.
CC(C)CC#Cc1ccc2c(c1)O[C@H](CN(C)Cc1ccccc1)[C@@H](C)CN([C@H](C)CO)S2(=O)=O	105.9*	-71.3	12.2	96.6*	88.7	-3.3	104.7*
COCC(=O)Nc1ccc2c(c1)OC[C@H](C)N(CCc1ccccc1)C[C@@H](C)[C@@H](OC)CN(C)C2=O	24.9	-43.5	.	.	.	.	.
CC(C)CC#Cc1ccc([C@@H]2[C@@H](CO)N3CCCCN(C(=O)c4ccc5c(c4)OCO5)C[C@H]23)cc1	80.2	-0.1	1.3	.	.	.	.
CCC(=O)N1CC2(CN(C(=O)Cc3ccccc3)C2)c2c(n(C)c3cc(OC)ccc23)[C@@H]1CO	.	-36.7	1.9	.	.	.	.
CCCN(C)C[C@@H]1Oc2cc(C#Cc3cccc(F)c3)ccc2S(=O)(=O)N([C@@H](C)CO)C[C@H]1C	116.0*	.	-4.8	110.2*	9.6	4.3	103.7*
COc1cccc(NC(=O)N(C)C[C@H]2Oc3ncc(C#Cc4ccncc4)cc3C(=O)N([C@@H](C)CO)C[C@@H]2C)c1	.	25.9	-5.5	.	.	.	.
Cc1ccc(S(=O)(=O)Nc2ccc3c(c2)C(=O)N([C@@H](C)CO)C[C@H](C)[C@H](CN(C)S(=O)(=O)c2ccc(C)cc2)OCCCC[C@@H](C)O3)cc1	91.8	-69.7	.	.	.	.	.
CC(C)NC(=O)Nc1ccc2c(c1)C(=O)N([C@@H](C)CO)C[C@H](C)[C@H](CN(C)Cc1ccc(Cl)c(Cl)c1)OCCCC[C@@H](C)O2	.	.	-0.7	.	.	.	.
C[C@H](CO)N1C[C@H](C)[C@@H](CN(C)Cc2ccccc2)Oc2ccc(NS(=O)(=O)c3ccc(F)cc3)cc2CC1=O	109.3*	-41.9	-0.1	96.3*	44.4	3.1	-0.3
CCS(=O)(=O)N1CC2(CN(Cc3ccc4c(c3)OCO4)[C@@H](CO)c3[nH]c4cc(OC)ccc4c32)C1	.	-69.5	-12.5	.	.	.	.
Cc1ccc(S(=O)(=O)Nc2ccc3c(c2)C(=O)N([C@H](C)CO)C[C@H](C)[C@H](CN(C)S(=O)(=O)c2ccc(C)cc2)OCCCC[C@H](C)O3)cc1	?	-33.2	.	104.9*	106.5*	-10.8	-11.1
COCC(=O)N1[C@H](CO)[C@@H](c2ccccc2)C12CN(C(=O)Cc1ccccn1)C2	.	-32.6	3.2	.	.	.	.
O=C(Nc1ccc(F)cc1)N1CCCCN2[C@H](CO)[C@H](c3ccc(-c4ccccc4F)cc3)[C@@H]2C1	114.8*	-1.3	-4.1	108.3*	63.7	3.5	51.9*
C[C@@H]1CN([C@@H](C)CO)C(=O)c2cc(NC(=O)Nc3ccc4c(c3)OCO4)ccc2O[C@@H](C)CCCCO[C@H]1CN(C)Cc1ccc(Cl)c(Cl)c1	69.1	-59.1	4.8	.	.	.	.
O=C(C[C@@H]1C[C@H]2c3cc(NC(=O)c4ccc5c(c4)OCO5)ccc3O[C@H]2[C@H](CO)O1)NCc1ccc(Cl)cc1	73.9	-5.4	4.6	.	.	.	.
COCC(=O)Nc1ccc2c(c1)C(=O)N(C)[C@H]1CC[C@@H](CC(=O)NCCc3ccncc3)O[C@H]1CO2	0.7	-2.5	-0.1	.	.	.	.
CC(C)CC#Cc1ccc2c(c1)O[C@H](CN(C)C(=O)NC1CCCC1)[C@@H](C)CN([C@H](C)CO)S2(=O)=O	79.3	-2.1	9.8	.	.	.	.
CCCC(=O)Nc1ccc2c(c1)OC[C@@H](C)N(C(=O)CN(C)C)C[C@H](C)[C@H](OC)CN(C)C2=O	32.8	5.8	.	.	.	.	.
O=S(=O)(c1ccccc1)N1CCCCN2[C@H](C1)[C@H](c1ccc(C#Cc3ccccc3)cc1)[C@@H]2CO	?	-64.3	5.9	101.1*	78.4	?	104.7*
C[C@@H]1CN([C@@H](C)CO)S(=O)(=O)c2ccc(C#Cc3ccccc3)cc2O[C@@H]1CN(C)C(=O)Cc1ccccn1	67.2	?	-9.8	.	.	.	.
CCC(=O)N1CC2(C1)CN(C(=O)CN1CCOCC1)[C@@H](CO)c1[nH]c3cc(OC)ccc3c12	.	19.4	.	.	.	.	.
SMILES	T cruzi growth-1	Pf Dd2 inh	C diff HTS	T cruzi growth-2	T cruzi growth-3	3T3 cytotox	3T3 cytotox 2
O=C(c1cccc(F)c1)N1CCCCN2[C@H](CO)[C@@H](c3ccc(/C=C/c4ccccc4)cc3)[C@@H]2C1	108.8*	-3.8	-7.2	100.2*	18.9	16.8	9.5
CCNC(=O)C[C@@H]1CC[C@@H]2[C@H](COc3ccc(NC(=O)c4ccccc4Cl)cc3C(=O)N2C)O1	21.0	-2.5	-4.3	.	.	.	.
CCCN(C)C[C@@H]1Oc2cc(C#Cc3ccc(F)cc3)ccc2S(=O)(=O)N([C@H](C)CO)C[C@@H]1C	14.3	-24.3	11.4	.	.	.	.
COCC#Cc1ccc([C@H]2[C@H]3CN(Cc4cncnc4)CCCCN3[C@H]2CO)cc1	78.5	13.2	-7.6	.	.	.	.
O=C(C[C@@H]1CC[C@H]2[C@@H](COC[C@H](O)CN2Cc2ccccc2F)O1)NC1CCC1	-43.9	.	2.7	.	.	.	.
C[C@H](O)C#Cc1ccc([C@@H]2[C@@H](CO)N3CCCCN(C(=O)c4cccc(F)c4)C[C@@H]23)cc1	46.5	-2.4	9.5	.	.	.	.
C[C@H](CO)N1C[C@H](C)[C@H](CN(C)S(=O)(=O)c2cccc(F)c2)Oc2cc(C#CCN(C)C)ccc2S1(=O)=O	.	-0.7	0.9	.	.	.	.
CC(C)NC(=O)N(C)C[C@H]1Oc2cc(C#Cc3ccccn3)ccc2S(=O)(=O)N([C@H](C)CO)C[C@H]1C	110.5*	-24.0	-4.4	99.2*	46.4	4.0	39.6*
CC=Cc1ccc2n(c1=O)C[C@H]1[C@H](CO)[C@@H](C(=O)NCc3ccccc3)[C@@H]2N1C (mixture of isomers)	96.3*	7.8	-2.8	43.4	19.4	8.8	5.0
CN(C)C(=O)c1ccc(-c2ccc(C3[C@@H]4CN(S(=O)(=O)c5ccc(F)cc5)C[C@H]3N4)cc2)cc1 (stereo partly drawn)	.	-20.9	-12.0	.	.	.	.
